# Source: PubChem BioAssay AID2071 (Sanford-Burnham Center for Chemical Genomics, 2009)
# The whole screen tested about 280,000 compounds, of which about 1,700 (0.61%) were called active. No stated cut-off is given here; in the data, active means inhibition mostly above about 24% (no sharp cut-off); inactive means mostly below about 32%. For the sample, actives were picked, then their nearest neighbours and some compounds at random.
# Assay: NALP1 inflammasome inhibitors in reconstituted yeast, colorimetric, S. cerevisiae, triplicate retest (AID 2071)
# Details: S. cerevisiae NALP1/ASC/caspase-1 growth, X-gal OD620, 72 h, stronger effect = higher value
smiles,measurement,setting,value
CC(=O)NCCNC(=O)c1cc(-c2cccc3ccccc23)nc2ccccc12,inhibition,at 10 µM unless noted,0.4% (inactive)
C=CCOc1cccc(C2C(C(=O)c3ccc(C)o3)=C(O)C(=O)N2CCCn2ccnc2)c1 (stereo not given),inhibition,at 10 µM unless noted,13.4% (inactive)
O=C(CNC(=O)c1ccc(F)cc1)c1ccccc1,inhibition,at 10 µM unless noted,3.2% (inactive)
O=C(NCc1cccc(Cl)c1)C1CCC(=O)N(C2CC2)C1 (stereo not given),inhibition,at 10 µM unless noted,15.1% (inactive)
O=C(C1CCC(=O)N(C2CC2)C1)N1CCN(c2ccc(Cl)cc2)CC1 (stereo not given),inhibition,at 10 µM unless noted,26.5% (active)
O=C(C1CC(=O)N(C2CCCCC2)C1)N1CCN(c2ccccc2)CC1 (stereo not given),inhibition,at 10 µM unless noted,4.2% (inactive)
O=C(NCc1ccccc1)C(=O)NCC1OCCN1S(=O)(=O)c1ccc(Br)cc1 (stereo not given),inhibition,at 10 µM unless noted,8% (inactive)
Nc1nc(Nc2ccccc2)nc(NCCO)c1[N+](=O)[O-],inhibition,at 10 µM unless noted,2.9% (inactive)
OCCNc1nc(Nc2ccc(Cl)c(Cl)c2)nc2ccccc12,inhibition,at 10 µM unless noted,31.9% (active)
CN(C)c1nc(Nc2ccc(Cl)c(Cl)c2)nc(N(C)C)n1,inhibition,at 10 µM unless noted,14.2% (inactive)
O=S(=O)(NC1CC2CCC1C2)c1ccc(Cl)cc1 (stereo not given),inhibition,at 10 µM unless noted,-6% (inactive)
Cc1ccc2c(C)c(C(=O)N3CCN(c4ccncc4)CC3)oc2c1C,inhibition,at 10 µM unless noted,12.6% (inactive)
COc1cc(CN2CCCC(C(=O)c3ccc(SC)cc3)C2)cc(Cl)c1O (stereo not given),inhibition,at 10 µM unless noted,19.3% (inactive)
COc1ccc(S(=O)(=O)N2CCN(C)CC2)c(C)c1,inhibition,at 10 µM unless noted,26.4% (inactive)
COc1ccc(C)cc1Nc1n[n+](-c2ccccc2)c(-c2cccc(Cl)c2Cl)s1,inhibition,at 10 µM unless noted,19.6% (inactive)
CCOC(=O)/C(C#N)=C/c1ccc(N2CCCCC2)cc1,inhibition,at 10 µM unless noted,6.6% (inactive)
O=C1C=CC(=O)N1c1ccc(N2CCCCC2)cc1,inhibition,at 10 µM,45.6% (active)
same,inhibition,"triplicate retest, at 20 µM",114%
Cc1ccccc1C(=O)Nc1ccc(N2CCCCCC2)cc1,inhibition,at 10 µM unless noted,1.4% (inactive)
CCOc1c2ccc(C(=O)NCc3ccc4c(c3)OCO4)cc2nn1C,inhibition,at 10 µM unless noted,30.5% (inactive)
CCOc1c2ccc(C(=O)NCc3ccc(OC(F)(F)F)cc3)cc2nn1C,inhibition,at 10 µM unless noted,14.9% (inactive)
CCCn1nc2cc(C(=O)NCc3ccccc3)ccc2c1OCC,inhibition,at 10 µM unless noted,34.5% (active)
CCc1noc(C)c1C(=O)N1CCCC(N2CCN(c3ccc(F)cc3)CC2)C1 (stereo not given),inhibition,at 10 µM unless noted,15% (inactive)
CCOc1ccc(-n2c(SCC(N)=O)nnc2-c2ccco2)cc1,inhibition,at 10 µM unless noted,7.9% (inactive)
Oc1c(Cl)cc(Cl)c(Cl)c1Cc1c(O)c(Cl)cc(Cl)c1Cl,inhibition,at 10 µM,121% (active)
same,inhibition,"triplicate retest, at 20 µM",100%
Cc1cc(S(=O)(=O)NCC(C)C)ccc1OCC(=O)NC1CC1,inhibition,at 10 µM unless noted,13.3% (inactive)
Cc1ccc2nc(NC(=O)C3CCN(S(=O)(=O)c4ccc5c(c4)oc(=O)n5C)CC3)sc2c1,inhibition,at 10 µM unless noted,0.1% (inactive)
COc1ccc(NC(=O)C2CCN(S(=O)(=O)c3ccc4[nH]c(=O)oc4c3)CC2)c(OC)c1,inhibition,at 10 µM unless noted,-45% (inactive)
Cn1c(=O)oc2cc(S(=O)(=O)N3CCC(C(=O)Nc4ccc(OC(F)(F)F)cc4)CC3)ccc21,inhibition,at 10 µM unless noted,22.5% (active)
COCCCNC(=S)N(CCN(C)C)Cc1cc2cc3c(cc2[nH]c1=O)OCCO3,inhibition,at 10 µM unless noted,8.7% (inactive)
COc1ccc(C(=O)Nc2ccnn2C2CCN(Cc3ccncc3)CC2)cc1,inhibition,at 10 µM unless noted,14.9% (inactive)
COc1cc2[nH]c(=O)n(CCC(=O)NC3CCN(Cc4ccccc4)CC3)c(=O)c2cc1OC,inhibition,at 10 µM unless noted,15.6% (inactive)
COc1cc(C(=O)NC2CCN(Cc3ccccc3)CC2)cc(Cl)c1OC(C)C,inhibition,at 10 µM unless noted,19.9% (inactive)
COc1cc2[nH]c(=O)n(Cc3ccc(C(=O)NC4CCN(Cc5ccccc5)CC4)cc3)c(=O)c2cc1OC,inhibition,at 10 µM unless noted,36.6% (active)
O=C(N/N=C\C1CC=CCC1)c1ccc(Br)o1 (stereo not given),inhibition,at 10 µM unless noted,11.4% (inactive)
CCCn1c(C2CCCN2c2nc(-c3ccc(OC)cc3)cs2)nc2ccccc21 (stereo not given),inhibition,at 10 µM unless noted,21.7% (inactive)
Oc1ccc2ccccc2c1N=Nc1nccs1,inhibition,at 10 µM unless noted,59.8% (active)
Oc1ccc(N=Cc2c(O)ccc3ccccc23)cc1,inhibition,at 10 µM unless noted,-1.8% (inactive)
Oc1ccc(N=Nc2nccs2)c(O)c1,inhibition,at 10 µM unless noted,8.1% (inactive)
O=C(NCCNc1ccc([N+](=O)[O-])cc1Cl)c1ccccc1F,inhibition,at 10 µM unless noted,29.5% (inactive)
Fc1ccccc1N=C1Nc2cccc3cccc1c23,inhibition,at 10 µM unless noted,-0.1% (inactive)
c1ccc(C2=Nc3cccc4cccc(c34)N2)cc1,inhibition,at 10 µM unless noted,47.7% (active)
COc1ccccc1C1=Nc2cccc3cccc(c23)N1,inhibition,at 10 µM unless noted,9.5% (inactive)
O=C(c1noc2c1CCCC2)N1CCc2ccccc2C1,inhibition,at 10 µM unless noted,3.2% (inactive)
COc1ccc(N2CCN(C(=O)c3ccccc3NC(=O)C3=C(C)OCCS3)CC2)cc1,inhibition,at 10 µM unless noted,13.7% (inactive)
COc1cc(-c2c(-c3ccc4c(c3)OCO4)noc2C)ccc1F,inhibition,at 10 µM unless noted,3.9% (inactive)
Fc1ccc(NC(=S)N2CCc3[nH]c4ccccc4c3C2)cc1,inhibition,at 10 µM unless noted,-2.7% (inactive)
C=CCNC(=S)N1CCc2[nH]c3ccccc3c2C1,inhibition,at 10 µM unless noted,36.9% (active)
CCCC(=O)N1CCc2[nH]c3ccccc3c2C1,inhibition,at 10 µM unless noted,12.2% (inactive)
